Myeloid diff 2 – myeloid differentiation induction. ER-HoxA9 myeloid progenitors, lysozyme-GFP differentiation, flow cytometry. calls only at 10 µM. hit rate 1% among 360,000. AID 624256;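 active = normalized GFP-positive differentiation at or above the plate's own cutoff, the solvent-only control mean plus 3 SD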;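 also: cells exposed to compound for four days before flow analysis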
IDE cell inh – cellular human IDE inhibition. HEK cells, FAbetaB cleavage, fluorescence polarization. inhibition, % at 5.59 µM. hit rate 0.41% among 320,000. AID 434962;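 active = percent inhibition above the average of all tested compounds plus 3 SD, set per screening campaign, cut at about 16% in these data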;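 also: IDE supplied by intact live HEK cells; FP after avidin binding of uncleaved biotin substrate so inhibition keeps polarization high; 0% = DMSO wells and 100% = 60 µM reference IDE inhibitor Ii1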
IDE act – activators of human insulin-degrading enzyme in cells. HEK cells, FAbeta-B cleavage, fluorescence polarization; 0% vehicle, 100% cell-free pure enzyme wells. activation, % at 5.96 µM. hit rate 0.073% among 340,000. AID 493087;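 active = activation above the mean of all tested compounds plus 3 SD, set per screening campaign, cut at about 17% in these data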
CRFBP-R2 block – antagonists of CRF-binding protein/CRF-R2 receptor complex; HEK293 CRF-R2/CRF-BP, CRF-induced calcium fluorescence; inhibition, % at 11.8 µM; hit rate 0.59% among 350,000;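 active = inhibition of the ligand-induced calcium signal above about 50% at the single tested concentration, limit read from the data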
CRFR2-BP ag – CRF-BP/CRF-R2 complex agonism | activation, % at 13.2 µM | hit rate 0.46% among 350,000 | AID 588473 | HEK293 CRF-R2/CRF-BP, calcium dye fluorescence (FLIPR); percent of saturating CRF peptide response;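 active = activation of at least 50%, plus an integration ratio under a set limit after plate pattern correction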;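 also: plate controls were neutral control wells without compound for no effect and CRF at EC100 for full effect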
TPT1 inhibitor – inhibitors of Candida albicans tRNA 2'-phosphotransferase TPT1; inhibition, % at 5 µM; recombinant caTPT1, FP RNA substrate dephosphorylation; hit rate 0.81% among 300,000;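 active = inhibition above the mean of all tested compounds plus 3 SD, set per screening campaign, cut at about 24% in these data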;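 also: plate controls were DMSO alone for no effect and ferristatin control at 100 nM for full effect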
Active calls of the source: *; i = inactive; nt = no result given; + = active, no number. Sampled rows, rich in hits. Any-hit rate of the full collection: about 2.6%.

SMILES | Myeloid diff 2 | IDE cell inh | IDE act | CRFBP-R2 block | CRFR2-BP ag | TPT1 inhibitor
COc1ccc(CNCc2ccc3ccccc3c2)c(OC)c1 | i | 3 | 1 | -26 | 1 | -3
Cc1cc(N2CCOCC2)nc(NCc2ccccc2)n1 | i | 1 | 7 | 15 | 122* | 0
CC1CN(CC(=O)NCc2ccc(Cl)cc2)CC(C)O1 (centres undefined) | i | 0 | 2 | -5 | 0 | 1
C=CCOC(=O)C(C#N)c1nc2ccccc2nc1N1CCN(c2ccccc2OC)CC1 (centres undefined) | i | -2 | 4 | 8 | -1 | 0
Cc1ccc2c(CN3CCCc4ccccc43)cc(=O)oc2c1C | + | -2 | -1 | 0 | 11 | 16
O=C(c1ccc([N+](=O)[O-])s1)N1CCCc2ccccc21 | + | 3 | 5 | 18 | -2 | -2
CCCOc1ccccc1C1C(C(=O)OC)=CN(C(C)C)C=C1C(=O)OC | i | -1 | 6 | 2 | -4 | -1
O=C(Nc1ccc(N2CCN(c3ccccc3)CC2)c(F)c1)C1CC1 | i | 1 | -2 | 58* | 1 | -3
Cc1ccc(F)cc1NC(=O)CSc1nc(Nc2ccccc2)nc(N2CCOCC2)n1 | + | -1 | 6 | -6 | 0 | -3
Cc1ccc(S(=O)(=O)NNC(=O)C(O)(c2ccccc2C)c2ccccc2C)cc1 | i | 2 | 4 | -28 | -3 | 2
Cc1nc2ccc(NC(=O)c3cc(S(=O)(=O)N(C)c4ccccc4)ccc3Cl)cc2s1 | i | 5 | 1 | -12 | 2 | 16
CC(C)=CCCC(C)CN1CCC(N2CCC(C(=O)NC(C)C)CC2)CC1 (centres undefined) | i | -11 | 7 | 6 | 0 | 1
CCc1nc(SCc2ccc(Cl)cc2)n[nH]1 | i | -1 | 0 | 9 | 0 | 1
CN1/C(=C\C=Nc2ccc3ccccc3c2)C(C)(C)c2ccccc21 | i | 2 | -3 | nt | nt | 49*
